Of roughly 7,900 targets only a part is listed; those with a hit were picked by preference. About 0.6% of all pairs of compound and target were hits. Unmarked numbers belong to inactive results.
Tests used:
Test in all cases: log2 fold change, soluble protein after heating vs DMSO (PISA); higher = thermal stabilisation; K562 cells, 10 uM, 30 min; active = over 0.2 and 3.5 SD of the protein, either way, in both replicates (recomputed)
saracatinib = compound: CN1CCN(CCOc2cc(OC3CCOCC3)c3c(Nc4c(Cl)ccc5c4OCO5)ncnc3c2)CC1 [saracatinib]
How it was run: (§1)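 Soluble protein was quantified by TMTpro 16plex LC-MS/MS after channel sums were equalised. It was obtained as the supernatant after 21,000xg for 90 min from pooled aliquots of K562 cells (2×10^6 cells/mL, 10 μM compound, 30 min) heated for 3 min across 48°C-58°C and extracted in PBS with 0.5% NP-40 at 4°C. Thermal stability values are relative to control samples and come from duplicates. They are given as log2 fold changes.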

sotrastaurin = compound: CN1CCN(c2nc(C3=C(c4c[nH]c5ccccc45)C(=O)NC3=O)c3ccccc3n2)CC1 [sotrastaurin]
How it was run: as §1

alvocidib = compound: CN1CC[C@H](c2c(O)cc(O)c3c(=O)cc(-c4ccccc4Cl)oc23)[C@H](O)C1 [alvocidib]
How it was run: as §1

Tubastatin A = compound: CN1CCc2c(c3ccccc3n2Cc2ccc(C(=O)NO)cc2)C1 [Tubastatin A]
How it was run: as §1

[1] = compound: CNC(=O)C1=CC=CC=C1NC2=NC(=NC=C2Cl)NC3=C(C=C(C=C3)N4CCOCC4)OC
How it was run: as §1

defactinib = compound: CNC(=O)c1ccc(Nc2ncc(C(F)(F)F)c(NCc3nccnc3N(C)S(C)(=O)=O)n2)cc1 [defactinib]
How it was run: as §1

rucaparib = compound: CNCc1ccc(-c2[nH]c3cc(F)cc4c3c2CCNC4=O)cc1 [rucaparib]
How it was run: as §1

[2] = compound: CNc1nc(-c2ccc3c(N)n[nH]c3c2)cc(N2C[C@@H](C(=O)NC3CCCCC3)CC[C@H]2C)n1
How it was run: as §1

encorafenib = compound: COC(=O)N[C@@H](C)CNc1nccc(-c2cn(C(C)C)nc2-c2cc(Cl)cc(NS(C)(=O)=O)c2F)n1 [encorafenib]
How it was run: as §1

[3] = compound: COC(=O)[C@H](CCSC)NC(=O)C1=C(C=C(C=C1)NC[C@H](CS)N)C2=CC=CC=C2
How it was run: as §1

UniProt P53350, sequence (P53350 whole entry, looked up): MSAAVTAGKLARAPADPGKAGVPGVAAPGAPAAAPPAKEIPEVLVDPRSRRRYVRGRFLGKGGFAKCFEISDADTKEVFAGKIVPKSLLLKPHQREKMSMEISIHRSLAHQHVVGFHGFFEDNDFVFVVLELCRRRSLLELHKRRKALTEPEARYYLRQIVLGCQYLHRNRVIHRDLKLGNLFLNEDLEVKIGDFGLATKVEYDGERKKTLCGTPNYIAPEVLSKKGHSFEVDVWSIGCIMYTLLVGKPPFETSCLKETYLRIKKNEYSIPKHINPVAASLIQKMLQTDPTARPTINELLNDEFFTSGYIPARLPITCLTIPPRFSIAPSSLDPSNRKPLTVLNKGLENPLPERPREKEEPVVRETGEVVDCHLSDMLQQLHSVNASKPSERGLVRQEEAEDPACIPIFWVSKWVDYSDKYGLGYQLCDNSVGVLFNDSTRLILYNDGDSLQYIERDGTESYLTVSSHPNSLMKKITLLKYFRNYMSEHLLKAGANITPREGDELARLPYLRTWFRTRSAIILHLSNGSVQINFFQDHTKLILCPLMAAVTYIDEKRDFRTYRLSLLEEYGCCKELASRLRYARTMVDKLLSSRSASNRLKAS
UniProt Q9UKL6, sequence (Q9UKL6 whole entry, looked up): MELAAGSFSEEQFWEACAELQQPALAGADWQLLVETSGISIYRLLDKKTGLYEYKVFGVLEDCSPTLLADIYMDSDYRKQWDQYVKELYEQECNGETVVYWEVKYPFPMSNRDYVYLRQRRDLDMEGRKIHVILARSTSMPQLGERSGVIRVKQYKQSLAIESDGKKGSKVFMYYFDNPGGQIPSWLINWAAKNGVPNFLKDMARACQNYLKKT
UniProt P0CG38, sequence (P0CG38 whole entry, looked up): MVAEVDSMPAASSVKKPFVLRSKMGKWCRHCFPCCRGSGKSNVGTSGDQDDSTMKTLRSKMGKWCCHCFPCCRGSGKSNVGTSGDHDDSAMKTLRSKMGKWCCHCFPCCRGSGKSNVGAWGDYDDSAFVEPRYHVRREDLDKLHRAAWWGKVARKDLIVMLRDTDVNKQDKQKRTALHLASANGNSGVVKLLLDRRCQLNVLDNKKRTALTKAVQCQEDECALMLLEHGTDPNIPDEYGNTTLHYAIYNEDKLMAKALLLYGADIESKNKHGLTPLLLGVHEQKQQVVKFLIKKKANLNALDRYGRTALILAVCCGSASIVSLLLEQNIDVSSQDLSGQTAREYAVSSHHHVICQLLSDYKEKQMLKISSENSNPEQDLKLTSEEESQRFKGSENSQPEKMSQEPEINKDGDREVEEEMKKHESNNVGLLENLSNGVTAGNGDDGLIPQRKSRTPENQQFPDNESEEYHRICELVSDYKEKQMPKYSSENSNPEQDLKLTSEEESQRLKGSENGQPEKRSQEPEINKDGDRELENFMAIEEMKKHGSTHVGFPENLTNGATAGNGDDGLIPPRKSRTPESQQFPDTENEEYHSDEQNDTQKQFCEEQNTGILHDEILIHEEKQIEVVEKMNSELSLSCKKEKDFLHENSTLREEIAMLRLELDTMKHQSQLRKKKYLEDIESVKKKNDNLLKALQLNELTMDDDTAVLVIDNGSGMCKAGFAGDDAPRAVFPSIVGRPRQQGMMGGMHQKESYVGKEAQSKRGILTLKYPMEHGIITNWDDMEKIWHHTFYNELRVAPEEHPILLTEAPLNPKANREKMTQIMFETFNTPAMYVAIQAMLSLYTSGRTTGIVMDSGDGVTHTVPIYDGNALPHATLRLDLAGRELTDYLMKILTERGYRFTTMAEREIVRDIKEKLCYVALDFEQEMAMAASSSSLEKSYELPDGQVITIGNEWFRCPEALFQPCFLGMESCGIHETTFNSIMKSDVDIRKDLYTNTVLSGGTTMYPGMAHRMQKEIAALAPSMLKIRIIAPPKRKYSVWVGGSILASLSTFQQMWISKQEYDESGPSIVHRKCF
UniProt Q9NP80, sequence (Q9NP80 whole entry, looked up): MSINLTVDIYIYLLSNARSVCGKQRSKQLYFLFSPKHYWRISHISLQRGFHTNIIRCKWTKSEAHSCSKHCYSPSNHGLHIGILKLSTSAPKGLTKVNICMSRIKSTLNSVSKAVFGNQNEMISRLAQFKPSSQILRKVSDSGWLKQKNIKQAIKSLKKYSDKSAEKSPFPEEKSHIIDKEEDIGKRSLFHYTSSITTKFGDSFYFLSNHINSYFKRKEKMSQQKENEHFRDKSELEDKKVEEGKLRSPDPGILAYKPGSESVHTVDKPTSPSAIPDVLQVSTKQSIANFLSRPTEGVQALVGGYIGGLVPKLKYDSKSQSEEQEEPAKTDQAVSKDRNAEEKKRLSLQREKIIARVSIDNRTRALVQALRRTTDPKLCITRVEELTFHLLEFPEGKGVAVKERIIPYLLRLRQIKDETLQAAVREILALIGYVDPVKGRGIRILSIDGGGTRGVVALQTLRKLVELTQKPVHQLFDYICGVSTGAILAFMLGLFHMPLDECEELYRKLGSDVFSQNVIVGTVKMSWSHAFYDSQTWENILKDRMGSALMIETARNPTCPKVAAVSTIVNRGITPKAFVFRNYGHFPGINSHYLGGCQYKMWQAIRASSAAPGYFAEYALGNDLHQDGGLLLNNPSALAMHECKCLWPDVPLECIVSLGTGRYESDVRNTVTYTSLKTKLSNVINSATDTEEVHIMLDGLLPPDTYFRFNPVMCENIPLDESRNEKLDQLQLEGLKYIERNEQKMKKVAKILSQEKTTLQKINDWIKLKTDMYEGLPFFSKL
UniProt P42338, sequence (P42338 whole entry, looked up): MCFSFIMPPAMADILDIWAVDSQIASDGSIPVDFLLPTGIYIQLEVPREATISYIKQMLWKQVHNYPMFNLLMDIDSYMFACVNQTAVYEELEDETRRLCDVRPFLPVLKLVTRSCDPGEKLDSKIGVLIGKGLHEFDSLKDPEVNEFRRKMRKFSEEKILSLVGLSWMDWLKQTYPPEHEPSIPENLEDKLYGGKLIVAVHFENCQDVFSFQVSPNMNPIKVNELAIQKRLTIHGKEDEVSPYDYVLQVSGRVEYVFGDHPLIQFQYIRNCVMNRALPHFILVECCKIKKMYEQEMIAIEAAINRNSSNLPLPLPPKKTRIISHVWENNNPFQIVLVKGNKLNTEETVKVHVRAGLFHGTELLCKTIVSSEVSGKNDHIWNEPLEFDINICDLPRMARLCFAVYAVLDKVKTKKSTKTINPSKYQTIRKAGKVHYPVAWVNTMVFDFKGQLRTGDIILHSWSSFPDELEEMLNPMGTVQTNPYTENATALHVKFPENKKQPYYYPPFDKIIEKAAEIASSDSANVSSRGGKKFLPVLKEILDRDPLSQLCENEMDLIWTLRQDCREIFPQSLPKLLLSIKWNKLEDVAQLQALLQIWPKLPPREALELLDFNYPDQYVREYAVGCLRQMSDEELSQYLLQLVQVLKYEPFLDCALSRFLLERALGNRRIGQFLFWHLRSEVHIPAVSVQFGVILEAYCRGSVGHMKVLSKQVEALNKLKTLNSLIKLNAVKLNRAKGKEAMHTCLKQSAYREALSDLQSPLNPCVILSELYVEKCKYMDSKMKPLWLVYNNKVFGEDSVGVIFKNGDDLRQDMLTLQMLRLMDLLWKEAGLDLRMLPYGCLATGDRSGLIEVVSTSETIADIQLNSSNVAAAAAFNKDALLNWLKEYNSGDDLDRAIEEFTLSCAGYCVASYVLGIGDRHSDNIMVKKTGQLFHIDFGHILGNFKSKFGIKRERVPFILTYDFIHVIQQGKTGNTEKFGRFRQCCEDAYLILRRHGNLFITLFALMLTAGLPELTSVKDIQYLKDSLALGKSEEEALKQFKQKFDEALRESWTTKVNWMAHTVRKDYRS
UniProt O15530, sequence (O15530 whole entry, looked up): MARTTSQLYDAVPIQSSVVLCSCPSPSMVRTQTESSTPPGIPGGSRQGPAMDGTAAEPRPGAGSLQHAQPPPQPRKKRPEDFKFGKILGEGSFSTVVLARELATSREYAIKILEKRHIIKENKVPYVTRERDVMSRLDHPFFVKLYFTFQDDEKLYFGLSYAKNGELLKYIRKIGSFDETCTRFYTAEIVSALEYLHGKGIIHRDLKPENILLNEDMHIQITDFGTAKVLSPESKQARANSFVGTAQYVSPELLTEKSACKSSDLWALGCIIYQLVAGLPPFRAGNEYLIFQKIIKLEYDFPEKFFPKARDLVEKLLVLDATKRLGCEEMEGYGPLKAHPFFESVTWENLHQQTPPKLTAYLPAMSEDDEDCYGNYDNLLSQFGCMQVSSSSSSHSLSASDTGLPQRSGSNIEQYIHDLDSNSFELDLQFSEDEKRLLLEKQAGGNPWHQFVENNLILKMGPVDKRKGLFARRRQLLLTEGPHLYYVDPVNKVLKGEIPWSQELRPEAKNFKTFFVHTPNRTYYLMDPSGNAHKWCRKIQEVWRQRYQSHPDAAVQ
UniProt Q8TBX8, sequence (Q8TBX8 whole entry, looked up): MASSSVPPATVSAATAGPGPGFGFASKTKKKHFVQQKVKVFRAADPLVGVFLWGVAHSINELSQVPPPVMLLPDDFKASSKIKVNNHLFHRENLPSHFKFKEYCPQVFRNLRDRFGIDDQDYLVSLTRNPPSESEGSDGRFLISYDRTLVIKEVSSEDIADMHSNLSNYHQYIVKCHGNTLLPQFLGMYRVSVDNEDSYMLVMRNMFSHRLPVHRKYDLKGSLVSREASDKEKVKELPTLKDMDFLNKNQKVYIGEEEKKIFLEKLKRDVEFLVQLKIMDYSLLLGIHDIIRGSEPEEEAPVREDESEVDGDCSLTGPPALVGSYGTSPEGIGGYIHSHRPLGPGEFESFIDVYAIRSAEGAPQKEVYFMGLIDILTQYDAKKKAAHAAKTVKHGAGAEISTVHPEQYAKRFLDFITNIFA

| Target | log2 fold change (saracatinib) | log2 fold change (sotrastaurin) | log2 fold change (alvocidib) | log2 fold change (Tubastatin A) | log2 fold change [1] | log2 fold change (defactinib) | log2 fold change (rucaparib) | log2 fold change [2] | log2 fold change (encorafenib) | log2 fold change [3] |
| --- | --- | --- | --- | --- | --- | --- | --- | --- | --- | --- |
| PIK3CD (UniProt O00329) | -0.124 | -0.106 | 0.055 | 0.003 | 0.08 | -0.218 | 0.182 | 0.089 | -0.019 | -0.062 |
| PELP1 (UniProt Q8IZL8) | -0.002 | -0.007 | -0.066 | -0.021 | -0.027 | -0.082 | -0.054 | -0.069 | -0.012 | 0.004 |
| POLR1A (UniProt O95602) | -0.027 | -0.151 | -0.06 | 0.148 | -0.138 | -0.011 | 0.064 | -0.089 | -0.015 | 0.115 |
| POLR2D (UniProt O15514) | 0.064 | 0.015 | 0.22 | -0.064 | -0.114 | 0.165 | 0.056 | 0.026 | 0.003 | -0.038 |
| PNPLA8 (UniProt Q9NP80) | 0.022 | 0.052 | 0.037 | -0.009 | -0.021 | -0.051 | 0.038 | -0.016 | 0.026 | -0.01 |
| PIP4K2C (UniProt Q8TBX8) | -0.049 | -0.035 | 0.54 | 0.133 | 0.371 | 0.527 | 0.011 | -0.042 | 0.051 | -0.113 |
| PRKAR1A (UniProt P10644) | -0.067 | 0.105 | 0.121 | 0.007 | 0.366 | 0.14 | 0.13 | 0.005 | 0.073 | -0.069 |
| PCTP (UniProt Q9UKL6) | 0.083 | -0.016 | 0.014 | -0.002 | 0 | -0.037 | -0.056 | 0.039 | -0.032 | 0.094 |
| PTPN23 (UniProt Q9H3S7) | -0.007 | -0.13 | -0.061 | 0.112 | 0.055 | -0.169 | 0.074 | -0.055 | 0.043 | -0.023 |
| PLK1 (UniProt P53350) | 0.034 | -0.223 | 0.14 | -0.058 | -2.06 (active) | -0.165 | 0.052 | -0.008 | 0.058 | -0.013 |
| POTEI (UniProt P0CG38) | 0.108 | 0.066 | -0.038 | -0.012 | -0.02 | -0.026 | -0.049 | -0.014 | -0.007 | -0.016 |
| PIK3CB (UniProt P42338) | -0.019 | 0.01 | -0.026 | 0.001 | -0.011 | -0.04 | 0.014 | 0.042 | -0.015 | -0.003 |
| PIP4K2A (UniProt P48426) | 0.048 | 0.011 | 0.131 | -0.001 | 0.084 | 0.166 | 0.013 | -0.132 | 0.1 | -0.056 |
| PDPK1 (UniProt O15530) | -0.008 | 0.034 | -0.075 | 0.023 | -0.064 | -0.025 | -0.056 | 0.385 (active) | 0.041 | 0 |

Reference: the supplement of paper PMC10849652
